Screens (PubChem BioAssay)
The list is not random: actives were taken first. Their share in the collection is about 21%.
FBPA Giardia inh = blocks Giardia fructose-bisphosphate aldolase activity. 0.71% of 290,000 active. A8B2U2. Potency, µM (series often up to 59.6 µM), without a hit: at the top dose activity, negative = inhibition, usual class: inhibitors. purified Giardia FBPA; further: potency means the concentration at half of the fitted maximal effect; on the % scale 0 is the no-effect control and ±100 the full control effect; nearly all actives have a fitted effect of over 55% in size
Target sequence (A8B2U2 whole entry, looked up): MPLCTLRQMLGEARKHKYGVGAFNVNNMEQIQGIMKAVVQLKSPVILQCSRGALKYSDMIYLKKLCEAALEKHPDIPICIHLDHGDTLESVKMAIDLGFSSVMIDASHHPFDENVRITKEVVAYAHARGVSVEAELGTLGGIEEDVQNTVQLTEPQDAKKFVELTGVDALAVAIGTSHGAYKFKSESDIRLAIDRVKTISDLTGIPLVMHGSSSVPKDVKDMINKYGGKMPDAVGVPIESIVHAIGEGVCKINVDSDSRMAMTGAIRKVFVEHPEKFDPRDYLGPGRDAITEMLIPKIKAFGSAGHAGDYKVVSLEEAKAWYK
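Giardia FBPA (40 nM reagent) was preincubated 10 min at RT with compound (up to 57.5 uM final), then substrate plus GAPDH/TPI/NAD/arsenate coupling system with diaphorase/resazurin was added; resorufin fluorescence (525/598 nm) was read after 20 min.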
Pf growth 96h = P. falciparum growth inhibition at 96 hour, primary screen for plastid delayed-death inhibitors. P. falciparum luciferase reporter growth, 96 h. Potency, µM (titrated, usually from 28.7 µM), without a hit: top-dose activity change, negative = inhibition, hits mostly inhibitors. 6.9% of 320,000 active; further: potency means the concentration at half of the fitted maximal effect; on the % scale 0 is the no-effect control and ±100 the full control effect
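Luminescence readout: decreased luciferase signal marks inhibited growth of reporter-expressing P. falciparum in infected red cells (2% hematocrit, 0.05% parasitemia final), exposed to compound two generations (96 h, 37 C, 5% CO2).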
Shiga inhibitor = inhibitors of Shiga toxin in Vero cells | 9.2% of 290,000 active | inhibition, % at 38.7 µM | AID 2315 | Vero cells, Shiga toxin protein synthesis inhibition reporter; in the data active means inhibition mostly above about 28%, no sharp cut-off; inactive means mostly below about 43%; further: 0% is about no effect
NS1 inh = blocks influenza NS1 protein function; AID 2326; 0.4% of 270,000 active; Potency, µM (titrated, usually from 46.1 µM), inactives show at the top dose activity, positive = more growth; calls by dose curve; further: potency means the concentration at half of the fitted maximal effect; actives are rising curves; nearly all actives have a fitted effect of over 50% in size
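S. cerevisiae expressing influenza A NS1, grown in glucose, washed, then diluted 1:100 into pH 6.0 -URA galactose medium with 23 nl compound. Growth recovery read as OD600; NS1-free strain serves as control.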
Pf growth 48h = inhibits P. falciparum growth in the first generation, 48 h | P. falciparum luciferase growth in erythrocytes, 48 h | Potency, µM (top dose mostly 28.7 µM), for the others: at the top dose activity change, negative = inhibition, hits mostly inhibitors | 5.9% of 310,000 active; further: potency means the concentration at half of the fitted maximal effect; on the % scale 0 is the no-effect control and ±100 the full control effect
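Read-out is firefly luciferase luminescence from an integrated reporter in P. falciparum, so falling signal marks reduced parasite growth. Infected erythrocytes were at 2% hematocrit and 0.1% parasitemia (final) in Albumax-supplemented RPMI 1640.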
Cycloheximide cs = counter-screen for Shiga toxin inhibitors: cycloheximide protein synthesis inhibition; max response, %; cell reporter, cycloheximide protein synthesis inhibition counterscreen; 12% of 300,000 active; in the data active means max response mostly above about 13%, no sharp cut-off; inactive means mostly below about 14%; further: read at 38.3 µM for the half of the compounds with a filed dose; 0% is about no effect
Numbers without * were called inactive; i = inactive; ? = inconclusive; / = not tested or not shown; [ ] = another dose, or the depositor's remark. Unless noted, the call rests on the fitted dose curve; in most records, active means well fitted curve in the direction sought with a large enough effect; inconclusive means small, poorly fitted or top-dose-only effect, or another doubt; inactive means no such curve, though single readings can be large; an effect the other way counts as inactive or inconclusive.

SMILES | FBPA Giardia inh | Pf growth 96h | Shiga inhibitor | NS1 inh | Pf growth 48h | Cycloheximide cs
Cc1cc(C)nc(-n2ncc3c2CC(c2ccccc2C)CC3=O)n1 (centres undefined) | 4% | 5.2µM* | -12 | 5% | ? | -4
O=C(Nc1ccccc1)Nc1ccccc1-n1ccnc1 | 1% | -3% | 17 | 4% | -1% | 8
Cc1cccc(-n2c(C)c(-c3ccccc3)[nH]c2=S)c1 | 22% | 9.3µM* | 4 | -8% | ? | 3
Cc1cc(NS(=O)(=O)c2ccc(NC(=O)/C=C/c3ccccc3)cc2)no1 | -1% | -7% | -9 | 12% | 21% | -2
CN(C(=S)Nc1ccc(SC(F)F)cc1)c1ccc(O)cc1 | ? | 23% | 18 | -19% | 52% | 24*
COc1ccc(CC(=O)OCC(=O)NCc2ccccc2Cl)cc1OC | -1% | 6% | -11 | / | 5% | 8
CCOC(=O)c1nc(-c2ccccc2)oc1N(C)C | 1% | / | -6 | -12% | 20% | 17*
CC1CCN(c2c(NCC3CCC(C(=O)NCCc4ccccc4)CC3)c(=O)c2=O)CC1 (centres undefined) | 5% | ? | -16 | -20% | -20% | -2
Cc1ccc(SCCN2CCN(CCc3ccccc3)CCC2=O)cc1 | 2% | 40% | 7 | ? | 42% | 13
O=C(CC1SC(=Nc2ccccc2)N(Cc2ccccn2)C1=O)Nc1ccc(Br)cc1 (centres undefined) | -9% | ? | 48* | ? | -71% | 20*
CCN(CC)c1ccc2cc(C=O)c(=O)oc2c1 | 4% | 3% | 41 | -109% | 17% | 24*
CCOc1nc(-c2ccccc2)c2cc(Br)ccc2n1 | 2% | 0% | -3 | 0% | 13% | -2
FC(F)(F)c1cccc(CNC2c3ccccc3-c3ccccc32)c1 | ? | ? | 8 | -1% | ? | 1
COc1ccc(CCN2CN(S(=O)(=O)c3ccccc3)c3nc4ccccc4nc32)cc1OC | -5% | ? | -13 | -8% | ? | -4
COc1ccc(NC(=O)N2CCNC(=O)C2CC(=O)Nc2ccc(F)cc2)cc1 (centres undefined) | / | 11% | -6 | 3% | -5% | -2
Cc1cc(=O)oc2cc(OCC(=O)Nc3ccc4[nH]c(=O)[nH]c4c3)ccc12 | / | 41% | / | / | 31% | /
COc1cc(C(=O)OCC(=O)NCCCc2ccccc2)ccc1OCC(C)C | / | 5.9µM* | -14 | 13% | ? | -2
O=C(Nc1ccccc1)N1CC2(CCN(C(=O)c3cnccn3)CC2)C1 | -1% | / | / | / | / | /
O=C(Cc1ccc(Cl)cc1)NCC(=O)N1CCCCC1 | 3% | -2% | -7 | 1% | 31% | 12
O=C(NCCCN1CCN(c2ccc(F)cc2)CC1)c1cccc(N2CCCC2=O)c1 | 4% | / | -5 | -2% | 12µM* | 0
COc1ccc(CNc2ccc3cn[nH]c3c2)c(OC)c1OC | ? | ? | 27 | 3% | / | 5
CC(C)CN1C(=O)c2ccc(C(=O)Nc3ccccn3)cc2C1=O | -2% | 6% | 26 | -2% | 78% | 34*
OCC1(Cc2ccc(F)cc2)CCCN(CCCC(F)(F)F)C1 (centres undefined) | 0% | 332% | 6 | 2% | ? | 0
CCN1C(=O)C(CC(=O)Nc2cccc(C(C)=O)c2)S/C1=N\c1ccccn1 (centres undefined) | 5% | -11% | 18 | 0% | 19% | 1
C(=N\N1CCN(c2ccccc2)CC1)/c1ccccc1 | 4% | -2% | 21 | / | 47% | 14
SMILES | FBPA Giardia inh | Pf growth 96h | Shiga inhibitor | NS1 inh | Pf growth 48h | Cycloheximide cs
COc1ccc(CCNC(=O)Nc2cccc([N+](=O)[O-])c2)cc1 | -2% | 13µM* | 10 | / | 17% | -3
COc1ccc(C(=O)c2ccc(N3CCOCC3)cc2)c(OC)c1 | 1% | 44% | 14 | 13% | -4% | 14*
CCCn1c(=N)n(CCOc2ccc(OC)cc2)c2ccccc21 | 2% | / | -6 | -9% | 15µM* | -5
COc1ccc2c(c1)c1c(C)c3cnccc3c(C)c1n2CCCN | / | / | / | 0% | / | /
O=CN1CCN(C[C@H](O)CN2CCCCC2)CC1 | / | / | / | -6% | / | /
CC1(C)O[C@@H]2C[C@H]3[C@@H]4CCC5=CC(=O)CC[C@]5(C)[C@@]4(F)[C@@H](O)C[C@]3(C)[C@]2(C(=O)CCl)O1 | / | 3.3µM* | / | / | 2.6µM* | /
CCCCOc1ccc(C(CC(=O)NC)C(=O)O)cc1 (centres undefined) | 7% | 3% | -6 | 0% | / | -5
O=C(Nc1ccccc1C(=O)NCCCN1CCOCC1)c1ccc(Cl)cc1 | 4% | ? | 22 | 11% | -10% | -1
COc1ccccc1CN1CC(C(=O)N(C)Cc2ccc(C)o2)CCC1=O (centres undefined) | / | 8% | 98 | -3% | 4% | 22*
COc1ccc(CNc2nc(-c3c(C)noc3C)nc3ccccc23)c(OC)c1 | -13% | / | / | / | / | /
O=C(NCc1ccccn1)c1cccc([N+](=O)[O-])c1 | 7% | ? | -2 | -9% | ? | -2
COc1ccc(Cl)cc1C(=O)NNC(=O)COC(=O)CCN=C1NS(=O)(=O)c2ccccc21 | / | 44% | / | / | -2% | /
O=C(Nc1cccc(-c2nc3cc(Cl)ccc3o2)c1)C1CCCO1 (centres undefined) | 0% | / | 47 | -37% | 178% | 14*
COc1ccc(CN2CCC(CO)(Cc3ccccc3C(F)(F)F)CC2)c(F)c1 | 1% | ? | -2 | -1% | 4.7µM* | 2
CCOC(=O)c1c(C)n(-c2ccc(F)cc2)c2ccc(O)cc12 | -2% | 6% | -13 | -1% | 2.6µM* | -7
O=C(CSc1ccc2nc(-c3ccccc3)cn2n1)NCC1CCCO1 (centres undefined) | -6% | 5.2µM* | 70* | -2% | 67% | 23*
CCS(=O)(=O)N1CCC(C(=O)NCCc2ccccc2)CC1 | -1% | 1.5µM* | -13 | -6% | 27% | -4
Cn1nc(C(=O)Nc2ccc(S(=O)(=O)N3CCCCC3)cc2)c2ccccc2c1=O | 6% | 8.3µM* | -8 | / | ? | 9
CCOc1ccc(C(=O)NCC(=O)OCC(=O)N2CCCC2)cc1 | 1% | -28% | -10 | / | 33% | 1
COc1ccc(CNC(=O)CN(C(=O)c2csnn2)c2ccc(F)cc2)cc1 | -4% | -2% | -1 | 10% | -10% | -1
O=C1C=C[C@@H](O)[C@H]2[C@@H]3C(=O)N(Cc4ccccc4)C(=O)[C@@H]3CC[C@H]12 | -2%[12.9 µM] | / | / | / | / | /
CCc1ccccc1OCC(=O)Nc1cccc(S(=O)(=O)NC2=NCCC2)c1 | / | ? | / | / | -25% | /
CCN(CC(=O)Nc1ccc(OC)cc1)C(=O)Cc1cccs1 | / | 3% | / | / | 3% | /
